Test results from PMC4242493, “Sequence specificity incompletely defines the genome-wide occupancy of Myc”.
Over roughly 33,000 sequences, “normalized occupancy” has its median near 0.075; the highest 2% begin near 0.095. Only a selection was taken, and the highest values are over-represented in it overall.

What follows are sequences tested against MaxL homodimer (Homo sapiens, UniProt P61244 1-160) (assay: universal protein-binding microarray (PBM); PBS-based mixture, 10 nM His-tagged protein dimer, 2% milk, 200 ng/uL BSA, 50 ng/uL salmon testes DNA, 0.02% TX-100; detection with Alexa 488 anti-His antibody;; high values mean tight binding). Settings: protein: recombinant; tags: C-terminal His-tag (pET21a); chain copies: 2; dsDNA, one strand shown.
Summary of the method: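 His-tagged protein dimer at 10 nM was bound to Agilent 4 x 44 K 'all 10-mer' universal arrays and detected with 10 ng/μL fluorophore-conjugated anti-His antibody on a GenePix 4400A, giving an intensity per 8-mer. Binding occupancy normalises each intensity to the top-ranked one.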

MaxL homodimer, sequence (P61244 whole entry): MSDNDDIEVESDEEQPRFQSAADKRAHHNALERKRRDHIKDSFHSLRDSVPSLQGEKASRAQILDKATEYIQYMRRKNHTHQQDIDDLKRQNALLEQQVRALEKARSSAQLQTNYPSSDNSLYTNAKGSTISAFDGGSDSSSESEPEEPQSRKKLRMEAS

Question: CCCCTAAC was tested. Which binding signal did it give?
Answer: Its binding signal is 0.0774 normalized occupancy.

Question: With AACCACGC as the sequence, how does the binding signal read?
Answer: The binding signal was 0.0983 normalized occupancy.

Question: How did the binding signal turn out when AGACATGG was run?
Answer: Its binding signal is 0.0832 normalized occupancy.

Question: Which binding signal does the source give for ATTCCAAT here?
Answer: The binding signal was 0.0727 normalized occupancy.

Question: With ATGACAGC as the sequence, how does the binding signal read?
Answer: Its binding signal is 0.0803 normalized occupancy.

Question: GACGACGA was tested. Which binding signal did it give?
Answer: Its binding signal is 0.0747 normalized occupancy.

Question: Which binding signal does the source give for TGCCAAAA here?
Answer: The binding signal was 0.0792 normalized occupancy.

Question: How did the binding signal turn out when CATGCGAC was run?
Answer: The binding signal was 0.109 normalized occupancy.

Question: How did the binding signal turn out when CCTTTGTA was run?
Answer: The binding signal was 0.0734 normalized occupancy.

Question: How did the binding signal turn out when AATGCGGA was run?
Answer: Its binding signal is 0.0802 normalized occupancy.

Question: How did the binding signal turn out when ACATATCC was run?
Answer: The binding signal was 0.0835 normalized occupancy.

Question: With AGCGTGCC as the sequence, how does the binding signal read?
Answer: The binding signal was 0.0969 normalized occupancy.

Question: How did the binding signal turn out when CCGCACGA was run?
Answer: Its binding signal is 0.0824 normalized occupancy.

Question: With ATGGACGG as the sequence, how does the binding signal read?
Answer: Its binding signal is 0.0788 normalized occupancy.

Question: Which binding signal does the source give for CATGTGAA here?
Answer: The binding signal was 0.127 normalized occupancy.

Question: CCACATGG was tested. Which binding signal did it give?
Answer: Its binding signal is 0.227 normalized occupancy.

Question: ACCATGTC was tested. Which binding signal did it give?
Answer: The binding signal was 0.0794 normalized occupancy.

Question: With AGACGTCC as the sequence, how does the binding signal read?
Answer: The binding signal was 0.0732 normalized occupancy.

Question: For AACGTGAA, which binding signal is on record?
Answer: Its binding signal is 0.0849 normalized occupancy.

Question: AGTAAAAA was tested. Which binding signal did it give?
Answer: The binding signal was 0.0773 normalized occupancy.

Question: For CTCAAATA, which binding signal is on record?
Answer: The binding signal was 0.0761 normalized occupancy.

Question: Which binding signal does the source give for ATGTGGGC here?
Answer: Its binding signal is 0.0919 normalized occupancy.

Question: AGATGAGG was tested. Which binding signal did it give?
Answer: The binding signal was 0.0788 normalized occupancy.

Question: How did the binding signal turn out when AAGGTGGC was run?
Answer: The binding signal was 0.0758 normalized occupancy.

Question: Which binding signal does the source give for CACATATG here?
Answer: The binding signal was 0.095 normalized occupancy.

Question: For AATGCTGC, which binding signal is on record?
Answer: Its binding signal is 0.0788 normalized occupancy.

Question: With ACGTGACA as the sequence, how does the binding signal read?
Answer: The binding signal was 0.108 normalized occupancy.

Question: How did the binding signal turn out when ACATATGG was run?
Answer: Its binding signal is 0.0977 normalized occupancy.

Question: ACATGCAT was tested. Which binding signal did it give?
Answer: The binding signal was 0.105 normalized occupancy.

Question: Which binding signal does the source give for CCATGTAG here?
Answer: Its binding signal is 0.0836 normalized occupancy.

Question: How did the binding signal turn out when AAACACGA was run?
Answer: The binding signal was 0.0848 normalized occupancy.

Question: With CCCGTGGA as the sequence, how does the binding signal read?
Answer: Its binding signal is 0.0823 normalized occupancy.

Question: GGTGTTCA was tested. Which binding signal did it give?
Answer: Its binding signal is 0.0754 normalized occupancy.

Question: With GACCACGC as the sequence, how does the binding signal read?
Answer: The binding signal was 0.129 normalized occupancy.

Question: Which binding signal does the source give for GTTCTAGA here?
Answer: The binding signal was 0.0745 normalized occupancy.

Question: For AAGCGCGT, which binding signal is on record?
Answer: The binding signal was 0.0758 normalized occupancy.

Question: Which binding signal does the source give for CTACACAC here?
Answer: Its binding signal is 0.093 normalized occupancy.

Question: Which binding signal does the source give for CATGAGTC here?
Answer: The binding signal was 0.091 normalized occupancy.

Question: How did the binding signal turn out when CAAACCTC was run?
Answer: The binding signal was 0.0765 normalized occupancy.

Question: Which binding signal does the source give for GTCCTCAC here?
Answer: Its binding signal is 0.0765 normalized occupancy.

Question: With GGTAACCA as the sequence, how does the binding signal read?
Answer: Its binding signal is 0.0775 normalized occupancy.

Question: How did the binding signal turn out when GCCCACGC was run?
Answer: The binding signal was 0.0978 normalized occupancy.

Question: With ACGTGATG as the sequence, how does the binding signal read?
Answer: The binding signal was 0.103 normalized occupancy.

Question: Which binding signal does the source give for ATGCCCAG here?
Answer: Its binding signal is 0.0765 normalized occupancy.

Question: Which binding signal does the source give for AACAGCAT here?
Answer: The binding signal was 0.087 normalized occupancy.

Question: GAATGTGC was tested. Which binding signal did it give?
Answer: The binding signal was 0.0815 normalized occupancy.

Question: For CGGCATGA, which binding signal is on record?
Answer: The binding signal was 0.0962 normalized occupancy.

Question: GTTTCGCA was tested. Which binding signal did it give?
Answer: The binding signal was 0.0757 normalized occupancy.

Question: ATGCATGG was tested. Which binding signal did it give?
Answer: The binding signal was 0.0969 normalized occupancy.

Question: ACCGTGCT was tested. Which binding signal did it give?
Answer: Its binding signal is 0.0773 normalized occupancy.

Question: For ACGCCTCC, which binding signal is on record?
Answer: Its binding signal is 0.0771 normalized occupancy.

Question: For CAACGCGG, which binding signal is on record?
Answer: Its binding signal is 0.0764 normalized occupancy.

Question: GACGCGTC was tested. Which binding signal did it give?
Answer: The binding signal was 0.0757 normalized occupancy.

Question: Which binding signal does the source give for CGCGCGCA here?
Answer: The binding signal was 0.075 normalized occupancy.

Question: With CTCAAGTC as the sequence, how does the binding signal read?
Answer: Its binding signal is 0.0771 normalized occupancy.

Question: For ATGCCCCA, which binding signal is on record?
Answer: The binding signal was 0.0786 normalized occupancy.

Question: With ACGTGACG as the sequence, how does the binding signal read?
Answer: The binding signal was 0.0972 normalized occupancy.

Question: Which binding signal does the source give for AGGTGGAA here?
Answer: The binding signal was 0.0722 normalized occupancy.

Question: CAGTGCTC was tested. Which binding signal did it give?
Answer: The binding signal was 0.0745 normalized occupancy.

Question: AGACCATC was tested. Which binding signal did it give?
Answer: The binding signal was 0.0766 normalized occupancy.

Question: For CTACGCGC, which binding signal is on record?
Answer: Its binding signal is 0.0727 normalized occupancy.

Question: How did the binding signal turn out when ATACCTGC was run?
Answer: The binding signal was 0.0811 normalized occupancy.

Question: How did the binding signal turn out when AAGAACAT was run?
Answer: The binding signal was 0.08 normalized occupancy.

Question: CGCATGAC was tested. Which binding signal did it give?
Answer: Its binding signal is 0.105 normalized occupancy.

Question: ACGAGGCT was tested. Which binding signal did it give?
Answer: Its binding signal is 0.0805 normalized occupancy.

Question: How did the binding signal turn out when CATGCCAC was run?
Answer: The binding signal was 0.0989 normalized occupancy.

Question: Which binding signal does the source give for ACGTGGTA here?
Answer: The binding signal was 0.115 normalized occupancy.

Question: For AGAACGCG, which binding signal is on record?
Answer: Its binding signal is 0.0788 normalized occupancy.

Question: For CAGTTATA, which binding signal is on record?
Answer: The binding signal was 0.0794 normalized occupancy.

Question: How did the binding signal turn out when GAATGCAC was run?
Answer: The binding signal was 0.0772 normalized occupancy.

Question: Which binding signal does the source give for CACGCGCA here?
Answer: The binding signal was 0.135 normalized occupancy.

Question: With ATAGTCTG as the sequence, how does the binding signal read?
Answer: The binding signal was 0.0754 normalized occupancy.

Question: AGAAACCC was tested. Which binding signal did it give?
Answer: Its binding signal is 0.0744 normalized occupancy.

Question: With AGGAAAAC as the sequence, how does the binding signal read?
Answer: The binding signal was 0.075 normalized occupancy.

Question: For GTGTTAAA, which binding signal is on record?
Answer: Its binding signal is 0.0743 normalized occupancy.

Question: How did the binding signal turn out when CTGGGGAA was run?
Answer: Its binding signal is 0.0741 normalized occupancy.

Question: Which binding signal does the source give for ACGTGGGC here?
Answer: The binding signal was 0.1 normalized occupancy.

Question: For CCGTGCAA, which binding signal is on record?
Answer: The binding signal was 0.078 normalized occupancy.

Question: TCAACTAA was tested. Which binding signal did it give?
Answer: The binding signal was 0.0725 normalized occupancy.

Question: How did the binding signal turn out when ATCGTGTC was run?
Answer: The binding signal was 0.0864 normalized occupancy.

Question: CAATGTGG was tested. Which binding signal did it give?
Answer: The binding signal was 0.097 normalized occupancy.

Question: How did the binding signal turn out when CGATGTGC was run?
Answer: Its binding signal is 0.0807 normalized occupancy.

Question: Which binding signal does the source give for TATTCCGA here?
Answer: Its binding signal is 0.072 normalized occupancy.

Question: How did the binding signal turn out when CCACGGAC was run?
Answer: The binding signal was 0.0742 normalized occupancy.

Question: With ACATGGTC as the sequence, how does the binding signal read?
Answer: Its binding signal is 0.104 normalized occupancy.

Question: For ACTCACTC, which binding signal is on record?
Answer: Its binding signal is 0.0763 normalized occupancy.
